# Source: PubChem BioAssay
# Vaccinia Venus: inhibitors of vaccinia virus (Venus reporter); Potency, µM (top dose mostly 36.5 µM), for the others: at the highest dose activity change, negative = inhibition, hits mostly inhibitors; hit rate 0.46% among 330,000; Vaccinia virus Venus reporter expression, fluorescence; calls by dose curve; tested in A549 cells; note: potency is the fitted concentration of half-maximal effect; % is set by controls: 0 for no effect and ±100 for the full control effect; nearly all actives have a fitted effect of over 30% in size
# VACV mCherry inh: inhibitors of vaccinia virus infection (mCherry reporter signal); hit rate 0.63% among 310,000; Potency, µM (top dose mostly 36.5 µM), for the others: top-dose activity change, negative = inhibition, most hits filed as inhibitors; Vaccinia virus mCherry reporter infection, fluorescence; AID 720579; calls by dose curve; tested in A549 cells; note: potency is the fitted concentration of half-maximal effect; % is set by controls: 0 for no effect and ±100 for the full control effect; nearly all actives have a fitted effect of over 35% in size
# Cycloheximide cs: affects cycloheximide protein synthesis inhibition readout, counter-screen; cell reporter, cycloheximide protein synthesis inhibition counterscreen; max response, %; hit rate 12% among 300,000; AID 2314; in the data active = max response mostly above about 13%, no sharp cut-off; inactive = mostly below about 14%; note: read at 38.3 µM for the half of the compounds with a filed dose; 0% is about no effect
# Lassa entry inh: Lassa virus entry inhibition; Lassa virus pseudotype entry inhibition, cell reporter; Potency, µM (titrated, usually from 37.9 µM), without a hit: top-dose activity change, negative = inhibition, most hits filed as inhibitors; hit rate 1.2% among 300,000; AID 540256; calls by dose curve; tested in HEK293 cells; note: potency is the fitted concentration of half-maximal effect; % is set by controls: 0 for no effect and ±100 for the full control effect; nearly all actives have a fitted effect of over 50% in size
# Shiga toxin inh: blocks Shiga toxin action in Vero cells; Vero cells, Shiga toxin protein synthesis inhibition reporter; hit rate 9.2% among 290,000; AID 2315; inhibition, % at 38.7 µM; in the data active = inhibition mostly above about 28%, no sharp cut-off; inactive = mostly below about 43%; note: 0% is about no effect
# Marburg entry inh: inhibitors of Marburg virus binding or cell entry | Marburg virus pseudotyped entry inhibition, cell reporter | AID 540276 | Potency, µM (titrated, usually from 37.8 µM), for the others: at the top dose activity change, negative = inhibition, usual class: inhibitors | hit rate 1.8% among 300,000; calls by dose curve; tested in HEK293 cells; note: potency is the fitted concentration of half-maximal effect; % is set by controls: 0 for no effect and ±100 for the full control effect
# The depositor's hits bear a star; i = inactive; u = inconclusive; x = no result shown; [ ] = another dose, or the depositor's remark. The full list was thinned out, with hits kept by preference.
SMILES,Vaccinia Venus,VACV mCherry inh,Cycloheximide cs,Lassa entry inh,Shiga toxin inh,Marburg entry inh
COCC(=O)Nc1cc(C(=O)NC2Cc3ccccc3C2)cc2nc(-c3cccnc3)n(C)c12,7%,-13%,x,x,x,x
Cc1ccccc1CNC(=O)Nc1cccs1,-12%,-18%[1.46 µM],51*,u,66*,18%
CN1c2ccccc2[C@@]2(O)C(=O)[C@@]1(C)[C@@H]1c3ccccc3C[C@H]12,x,x,x,x,x,-28%[14.2 µM]
CC(C)Cn1c(=O)c2sccc2n2c(CCCC(=O)N3CCN(c4ccc(F)cc4)CC3)nnc12,-5%,i,x,-1%[46.1 µM],x,x
Cc1cccc(C(=O)NCC(=O)N2CCOCC2)c1,x,x,23*,x,8,x
CC(=O)NC(c1ccccc1)c1nc(-c2ccc3ccccc3c2)cs1 (stereo not drawn),-4%,i,x,x,x,x
Cc1ccc2cc(/C=C/C(=O)c3ccco3)c(Cl)nc2c1,-7%,7%,83*,-5%,117*,4%[46.1 µM]
CS(=O)(=O)c1ccc(S(=O)CC(=O)OCc2ccccc2)c([N+](=O)[O-])c1 (stereo not drawn),-14%,-22%,11*,u,17,u
O=C(NN1CCOCC1)c1cc(-c2ccc(Cl)c(Cl)c2)nc2ccccc12,-12%,-14%,-5,-2%,-3,5%
O=c1n(CCCN2CCN(C3CCCC(Cl)C3)CC2)nc2ccccn12 (stereo not drawn),x,x,x,x,x,40%
Cc1ccc(OCc2ccc(C(=O)NCc3cccnc3)cc2)cc1C,-14%,-14%,33*,7.9µM*,52*,8.9µM*
O=C(NCc1ccco1)c1nc2ccccc2s1,-18%,-1%,23*,5%,77*,u
O=C1CC(Cc2ccccc2)C(=O)N1c1ccccn1 (stereo not drawn),-2%[7.34 µM],i[7.34 µM],-3,-7%,22,-20%[46.1 µM]
Cc1c2ccccc2nc2c(F)c(NC(C)C)c(F)c(F)c12,9%,-11%,45*,15%,55*,u
c1ccc(Cc2nc3ccccc3s2)cc1,16%,u,x,8%[46.1 µM],x,-3%[46.1 µM]
CCOc1ccc(NC(=O)CCNC(=O)N2C[C@H]3C[C@@H](C2)c2cccc(=O)n2C3)cc1,-2%,-1%,-2,x,-3,x
COC(=O)c1c(NC(=O)c2ccoc2C)sc2c1CCC2,x,x,0,6%,-5,-20%
COc1ccc(C2C(=O)N(C3CCCCC3)CC(=O)N2CCc2ccc(OC)c(OC)c2)cc1 (stereo not drawn),-8%,-8%,x,4%[46.1 µM],x,x
CN1CCN(C(=O)C2=C[C@@H](C(C)(C)C)C[C@@H](OCc3ccc(CO)cc3)O2)CC1,-25%,-25%,-1,x,-8,x
CC(=O)NCCC(=O)Nc1nc2ccc(Oc3ccccc3)cc2s1,-3%,-1%,62*,u,101*,u
O=C1c2ccccc2C(=O)N1CCc1nc2ccccc2c(=O)n1CCCn1ccnc1,-22%,x,-8,3%,-4,0%
O=S(=O)(N1CCCCC1)N1CCN(c2cc(Cl)ccc2Cl)CC1,-5%,2%,2,-10%,1,u
O=C1Nc2cc(Cl)c(Cl)cc2N(O)N1c1ccccc1,-9%,-14%,30*,18%,20,3%
FC(F)(F)c1ccc(C2[C@H]3CN(CC4CCCCC4)[C@H](c4ccccc4)C34CC2(c2cccnc2)C4)cc1 (stereo partly drawn),-7%,-15%,-3,x,-8,x
CC(Cc1ccccn1)NC(=O)c1ccc(OC2CCN(Cc3ccccn3)CC2)cc1 (stereo not drawn),-14%,-9%,38*,-11%,24*,u
SMILES,Vaccinia Venus,VACV mCherry inh,Cycloheximide cs,Lassa entry inh,Shiga toxin inh,Marburg entry inh
CCOC(=O)c1ccccc1OCc1cc(/C=N/n2cnnc2)ccc1OC,x,x,-5,-20%,5,0.1µM*
Cc1ccc(NC(=O)Cn2cc(S(=O)(=O)NC(C)C)c(S(=O)(=O)NC(C)C)c2)cc1Cl,u,u,x,-10%[46.1 µM],x,x
C=C1C(=O)O[C@H]2[C@H]1[C@@H](O)CC(=C)[C@@H]1CC(=O)[C@@H](C)[C@H]21,-20%,u,32*,u,36*,u
Oc1ccc(-c2csc(Nc3ncccn3)n2)cc1O,-28%,u,33*,u,103*,u
Cc1ccc(NC(=O)c2nnn(CC(=O)Nc3ccc4c(c3)OCO4)c2N)cc1C,x,x,21*,x,23,x
CCOc1ccc(C(=O)C(CN2CCOCC2)c2ccccc2)cc1 (stereo not drawn),u,10µM*,-3,26µM*,15,6.5µM*
CCN(CC)c1ccc(/C=N/N=C(c2ccccc2)c2ccccc2)c(O)c1,-9%,i,-2,10µM*,18,u
COc1cccc(NC(=O)CSc2nnc(-c3cc(-c4ccccn4)nc4ccccc34)o2)c1,0%,x,5,-2%,22,-16%
CN(N=Cc1ccccc1O)c1ccc2ccccc2n1,-25%,-13%,x,x,x,x
CCCOc1ccc(-c2nnn(CC(=O)OCC)n2)cc1,x,x,20*,15%,44,24%
c1cncc(-c2cnc3ccccc3c2)c1,-9%,-7%,x,x,x,x
